Rows were chosen to be rich in hits. Some 4.1% of all compounds tested hit in one or more screens of this group.
TRPM1 prom inh = MITF TRPM1 promoter inhibition in SK-MEL-5 cells. SK-MEL-5 TRPM1 promoter luciferase, 24 h. inhibition, % at 12.5 µM. actives 0.83% (n = 330,000). AID 488899;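 active = mean inhibition across replicates of 60% or more, whatever share of single replicates reaches that level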
Peg3 promoter = reduces Peg3 promoter-driven luciferase expression in HeLa. HeLa PEG-Prom luciferase reporter, luminescence, overnight. inhibition, % at 20 µM. actives 1.7% (n = 360,000);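 active = inhibition of at least 50% at 20 µM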
Shn3 inh set2 = Schnurri-3 reporter inhibition in Clone20 osteoblasts. actives 0.52% (n = 360,000). AID 588674. inhibition, % at 12.5 µM. Clone20 osteoblast Shn3 3'UTR firefly luciferase, 24 h;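 active = mean inhibition of at least 75% with every replicate also reaching 75%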;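 also: 0% = median of neutral control wells and 100% = pilot-screen positive control compound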
LMP1 NFkB inh = reduces LMP1-driven NF-kappaB luciferase signal | LMP1-induced NF-kappaB luciferase reporter cells, luminescence | inhibition, % at 12.5 µM | actives 0.69% (n = 350,000); in the data active = inhibition above about 41%;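 also: 0% = neutral control wells and 100% = reference inhibitor control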
TROY NFkB inh = blocks TROY-dependent signaling in reporter cells | Q293 LMP1-TROYcd NF-kB luciferase reporter, 4 h | inhibition, % at 10 µM | actives 0.98% (n = 360,000);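 active = compounds whose plate-normalised and pattern-corrected inhibition of the luciferase reporter signal at the single screening dose is 50% or more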
TWEAK-Fn14 inh = blocks TWEAK-Fn14 interaction in a reporter cell assay; TWEAK-stimulated Fn14 reporter cells, luciferase luminescence, 8 h; inhibition, % at 10 µM; AID 1159606; actives 2% (n = 360,000); in the data active = inhibition above about 50%
Starred values were filed as active, the others as inactive; . = no result shown.

SMILES	TRPM1 prom inh	Peg3 promoter	Shn3 inh set2	LMP1 NFkB inh	TROY NFkB inh	TWEAK-Fn14 inh
O=C(O)c1ccc2cc(-c3ccccc3)[nH]c2c1	14.2	32.9	20.7	24.4	40.5	97.8*
N#C/C(=C\c1ccc(O)c(O)c1)C(=O)c1ccc(O)c(O)c1	-4.8	2.1	20.8	1.7	15.6	62.9*
O=C(Cn1c(=O)oc2cccnc21)Nc1ccc(C(F)(F)F)cc1	.	-0.8	-1.9	.	18.2	-14.6
COc1ccc(CNC(=O)CCNS(=O)(=O)c2ccc(NC(C)=O)cc2)cc1OC	0.7	-3.4	-18.0	-5.5	9.0	7.9
COc1ccc(C2C(C(=O)c3cccs3)=C(O)C(=O)N2CCN2CCOCC2)c(OC)c1 (stereo not drawn)	.	16.2	5.4	-1.2	14.8	-8.2
COCCC(=O)N1CCCC(CNS(=O)(=O)c2ccc(OC)cc2)C1 (stereo not drawn)	26.9	-11.5	4.2	6.0	0.7	-2.8
COc1cccc(NC(=O)CCNS(=O)(=O)c2ccc3c(c2)CC(C)N3C(=O)C2CC2)c1 (stereo not drawn)	-6.5	14.2	17.0	-1.7	-0.8	5.7
CCCCN(CC)CCNC(=O)c1ccc2c(Cl)c3c(nc2c1)CCC3	-3.8	3.5	-23.8	-2.9	22.6	9.4
COc1cc(C(=O)NC(=S)N(CCc2ccccc2)CCc2ccccc2)cc(OC)c1OC	16.7	44.4	60.5	25.9	70.4*	38.2
CC(C)Cc1ccc(S(=O)(=O)N2CCOCC2)cc1	3.0	5.9	-20.2	-6.1	-11.6	-9.2
Cn1c(N)c(C(=O)CSc2nn(-c3ccccc3)c(=S)s2)c(=O)n(C)c1=O	8.1	-50.8	27.0	15.7	58.2*	54.1*
O=C(N1CCCCC1)N1CCN(S(=O)(=O)c2ccc(Cl)cc2)CC1	-1.3	13.9	21.5	-2.3	14.6	1.0
Cc1cccc(C)c1OCC(O)CN1CCC(CN2C(=O)c3cccc4cccc(c34)C2=O)CC1 (stereo not drawn)	14.3	54.5*	6.3	-30.9	22.0	61.5*
COc1cc(CCc2ccccc2)c(C(=O)O)c(O)c1CC=C(C)C	-1.2	13.9	-2.9	9.9	38.0	25.2
CN1CCN(CC(=O)Nc2cc(S(=O)(=O)N3CCOCC3)ccc2Cl)CC1	6.7	-1.3	1.3	-3.1	13.0	-2.7
O=C(CNC(=O)c1cccs1)c1ccc(F)cc1	-6.0	-94.6	-19.6	21.3	18.9	52.0*
COc1cccc(CNC(=O)COC(=O)c2cc([N+](=O)[O-])ccc2N2CCCC2)c1	9.3	12.6	4.2	71.3*	-8.7	-12.3
CCOC(=O)N1CCN(S(=O)(=O)c2ccc(C(=O)NNc3nc4c(C)cccc4s3)cc2)CC1	19.9	50.0	41.3	91.9*	43.2	4.7
CCN1CCN(c2c(C=O)c(Cl)nc3ccc(OC)cc23)CC1	-17.5	5.1	-6.4	5.6	25.6	56.0*
O=C(c1ccc2c(c1)OCO2)C1CCCN(Cc2ccc(OC(F)F)cc2)C1 (stereo not drawn)	4.1	18.5	6.8	10.8	14.8	15.0
COc1cc(OC)c(N(C)S(=O)(=O)c2cccc(C(=O)OCC(=O)c3c[nH]c4ccccc34)c2)cc1Cl	36.4	39.3	24.5	14.8	44.8	96.1*
C=CCOc1ccccc1CNc1ccccc1C	2.6	-11.1	-31.7	-3.6	17.9	68.8*
C=CC[C@H](CC(=O)N(CCO)Cc1ccccc1)C(=O)NCCOC(=O)[C@@H](CC=C)CC(=O)OC(C)(C)C	-6.9	1.8	-2.9	3.6	-11.7	4.4
O=C(Nc1nc(-c2ccccn2)cs1)c1cc(S(=O)(=O)N2CCOCC2)ccc1F	5.9	7.6	40.0	19.1	1.0	-18.1
COc1ccc(C(=O)N2CCCCC2c2cc(C(=O)NCc3cccnc3)no2)cc1 (stereo not drawn)	.	2.3	-13.0	.	7.2	-19.7
CCC[C@@H](CN[C@@H](CNC)[C@H](C)CC)NCC1CCC(C(C)(C)C)CC1 (stereo partly drawn)	99.7*	102.1*	80.0	-18.2	0.9	-47.2

Compound activity: PubChem BioAssay, several laboratories
